Reference: PubChem BioAssay (NCATS)
Records with an inconclusive call do not appear. Entries that show only a call come without a potency. Active and inactive are the calls of the source. Calls come from the whole dose curve; as a rule, active = well fitted curve in the direction sought with a large enough effect; inconclusive = small, poorly fitted or top-dose-only effect, or another doubt; inactive = no such curve, though single readings can be large; an effect the other way counts as inactive or inconclusive.

Tests used:
[1] = Quantitative High-Throughput drug screen in 47 multiple myeloma cell lines against the NCATS MIPE library collection: KMM1_JCRB cell viability assay (AID 1918960); note: nearly all actives have a fitted effect of over 30% in size
Summary of the method: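 Myeloma cells, 500 per well, were exposed to MIPE 4.0 drugs by pin transfer for 48 h at 37 °C, 5% CO2. Viability was read as ATP luminescence with CellTiter-Glo, normalised to DMSO-only (100%) and medium-only (0%) wells.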

[2] = Quantitative High-Throughput drug screen in 47 multiple myeloma cell lines against the NCATS MIPE library collection: Karpas417_ECACC cell viability assay (AID 1918961); details: Karpas417 myeloma viability, CellTiter-Glo ATP luminescence, 48 h; viability (% of DMSO): at 45.8 µM (top of the series)
Summary of the method: (§1)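 Myeloma cell lines, 500 cells per well, exposed to MIPE 4.0 library compounds for 48 h at 37C, 5% CO2. Viability from ATP by CellTiter-Glo luminescence; normalised to DMSO (100%) and media-only (0%) wells.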

[3] = Quantitative High-Throughput drug screen in 47 multiple myeloma cell lines against the NCATS MIPE library collection: KMS12BM_JCRB cell viability assay (AID 1918971); note: nearly all actives have a fitted effect of over 35% in size
Summary of the method: (§2)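 CellTiter-Glo luminescence (ATP) after 48 h compound exposure, 37C/5% CO2; 500 cells/well; MIPE 4.0 approved/investigational drugs pinned in; DMSO = 100%, media only = 0% viability.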

[4] = Quantitative High-Throughput drug screen in 47 multiple myeloma cell lines against the NCATS MIPE library collection: KMS12PE_JCRB cell viability assay (AID 1918972); note: nearly all actives have a fitted effect of over 30% in size
Summary of the method: as §1

[5] = Quantitative High-Throughput drug screen in 47 multiple myeloma cell lines against the NCATS MIPE library collection: JIM1_ECACC cell viability assay (AID 1918964)
Summary of the method: (§3)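 Myeloma cells (500 per well) were exposed to MIPE 4.0 compounds by pin transfer and incubated 48 hours at 37C, 5% CO2. Viability was read as ATP by CellTiter-Glo luminescence, normalised to DMSO (100%) and media-only (0%) wells.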

[6] = Quantitative High-Throughput drug screen in 47 multiple myeloma cell lines against the NCATS MIPE library collection: INA6_PLB cell viability assay (AID 1918965; note: nearly all actives have a fitted effect of over 55% in size)
Summary of the method: as §1

[7] = Quantitative High-Throughput drug screen in 47 multiple myeloma cell lines against the NCATS MIPE library collection: JJN3_DSMZ cell viability assay (AID 1918966; note: nearly all actives have a fitted effect of over 50% in size)
Summary of the method: as §3

[8] = Quantitative High-Throughput drug screen in 47 multiple myeloma cell lines against the NCATS MIPE library collection: Karpas25_ECACC cell viability assay (AID 1918968; note: nearly all actives have a fitted effect of over 35% in size)
Summary of the method: as §3

[9] = Quantitative High-Throughput drug screen in 47 multiple myeloma cell lines against the NCATS MIPE library collection: KHM11_PLB cell viability assay (AID 1918962); note: nearly all actives have a fitted effect of over 35% in size
Summary of the method: as §1

[10] = Quantitative High-Throughput drug screen in 47 multiple myeloma cell lines against the NCATS MIPE library collection: JIM3_ECACC cell viability assay (AID 1918963; note: nearly all actives have a fitted effect of over 35% in size)
Summary of the method: as §1

[11] = Quantitative High-Throughput drug screen in 47 multiple myeloma cell lines against the NCATS MIPE library collection: H1112_PLB cell viability assay (AID 1918967; note: nearly all actives have a fitted effect of over 30% in size)
Summary of the method: as §3

[12] = Quantitative High-Throughput drug screen in 47 multiple myeloma cell lines against the NCATS MIPE library collection: KMS26_JCRB cell viability assay (AID 1918975); note: nearly all actives have a fitted effect of over 45% in size
Summary of the method: as §2

[13] = Quantitative High-Throughput drug screen in 47 multiple myeloma cell lines against the NCATS MIPE library collection: MMM1_PLB cell viability assay (AID 1918976); note: nearly all actives have a fitted effect of over 35% in size
Summary of the method: (§4)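 500 cells/well per myeloma line exposed to pinned MIPE 4.0 compounds for 48 h at 37 °C, 5% CO2. Viability read as ATP by CellTiter-Glo luminescence, normalised to DMSO-only (100%) and media-only (0%) wells.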

[14] = Quantitative High-Throughput drug screen in 47 multiple myeloma cell lines against the NCATS MIPE library collection: NCIH929_DSMZ cell viability assay (AID 1918978); note: nearly all actives have a fitted effect of over 35% in size
Summary of the method: as §4

[15] = Quantitative High-Throughput drug screen in 47 multiple myeloma cell lines against the NCATS MIPE library collection: OCIMY1_PLB cell viability assay (AID 1918979); note: nearly all actives have a fitted effect of over 35% in size
Summary of the method: as §4

[16] = Quantitative High-Throughput drug screen in 47 multiple myeloma cell lines against the NCATS MIPE library collection: MM1R_ATCC cell viability assay (AID 1918981); note: nearly all actives have a fitted effect of over 35% in size
Summary of the method: as §4

[17] = Quantitative High-Throughput drug screen in 47 multiple myeloma cell lines against the NCATS MIPE library collection: KMS27_JCRB cell viability assay (AID 1918970); note: nearly all actives have a fitted effect of over 30% in size
Summary of the method: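 Luminescent ATP read-out (CellTiter-Glo, 5 min at room temperature) after 48 h compound exposure of 500 KMS27_JCRB cells per well; DMSO wells define full viability and media-only wells zero.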

[18] = Quantitative High-Throughput drug screen in 47 multiple myeloma cell lines against the NCATS MIPE library collection: KMS20_JCRB cell viability assay (AID 1918973); note: nearly all actives have a fitted effect of over 45% in size
Summary of the method: as §3

[19] = Quantitative High-Throughput drug screen in 47 multiple myeloma cell lines against the NCATS MIPE library collection: MOLP8_DSMZ cell viability assay (AID 1918977); note: nearly all actives have a fitted effect of over 45% in size
Summary of the method: as §4

[20] = Quantitative High-Throughput drug screen in 47 multiple myeloma cell lines against the NCATS MIPE library collection: MM1S_ATCC cell viability assay (AID 1918980); note: nearly all actives have a fitted effect of over 45% in size
Summary of the method: as §4
Potency is the fitted concentration of half-maximal effect.

SMILES	Potency [1]	Potency [2]	Potency [3]	Potency [4]	Potency [5]	Potency [6]	Potency [7]	Potency [8]	Potency [9]	Potency [10]	Potency [11]	Potency [12]	Potency [13]	Potency [14]	Potency [15]	Potency [16]	Potency [17]	Potency [18]	Potency [19]	Potency [20]
CC(C)c1nc(CN(C)C(=O)N[C@H](C(=O)N[C@@H](Cc2ccccc2)C[C@H](O)[C@H](Cc2ccccc2)NC(=O)OCc2cncs2)C(C)C)cs1	inactive	inactive	4.69 µM (active)	inactive	–	–	–	–	–	–	–	–	–	–	–	–	–	–	–	–
Clc1ccc(C(Cn2ccnc2)OCc2c(Cl)cccc2Cl)c(Cl)c1 (stereo not drawn)	18.7 µM (active)	16.6 µM (active)	23.5 µM (active)	14.8 µM (active)	23.5 µM (active)	29.6 µM (active)	23.5 µM (active)	26.4 µM (active)	–	–	–	–	–	–	–	–	–	–	–	–
CN1C(C(=O)Nc2ccccn2)=C(O)c2sccc2S1(=O)=O	inactive	–	–	inactive	inactive	–	–	inactive	inactive	inactive	inactive	inactive	2.35 µM (active)	inactive	inactive	inactive	–	–	–	–
CC[C@]1(O)C[C@H]2CN(CCc3c([nH]c4ccccc34)[C@@](C(=O)OC)(c3cc4c(cc3OC)N(C=O)[C@H]3[C@@](O)(C(=O)OC)[C@H](OC(C)=O)[C@]5(CC)C=CCN6CC[C@]43[C@@H]65)C2)C1	0.0469 µM (active)	0.935 µM (active)	0.0019 µM (active)	0.0743 µM (active)	0.0209 µM (active)	–	0.0935 µM (active)	0.0105 µM (active)	–	–	0.0093 µM (active)	0.0372 µM (active)	1.05 µM (active)	–	0.059 µM (active)	–	0.0166 µM (active)	0.0148 µM (active)	–	–
Cc1nc2n(c(=O)c1CCN1CCC(c3noc4cc(F)ccc34)CC1)CCCC2	inactive	inactive	inactive	inactive	–	inactive	–	inactive	inactive	–	inactive	–	–	inactive	inactive	inactive	–	inactive	inactive	inactive
O=C(NCC1CCCCN1)c1cc(OCC(F)(F)F)ccc1OCC(F)(F)F (stereo not drawn)	2.64 µM (active)	0.0743 µM (active)	–	2.09 µM (active)	1.87 µM (active)	13.2 µM (active)	inactive	9.35 µM (active)	9.35 µM (active)	8.33 µM (active)	8.33 µM (active)	–	–	9.35 µM (active)	–	–	0.526 µM (active)	7.43 µM (active)	–	8.33 µM (active)
O=C(NOCC1CC1)c1ccc(F)c(F)c1Nc1ccc(I)cc1Cl	6.62 µM (active)	–	20.9 µM (active)	14.8 µM (active)	9.35 µM (active)	9.35 µM (active)	20.9 µM (active)	11.8 µM (active)	0.0235 µM (active)	6.62 µM (active)	–	–	–	20.9 µM (active)	–	–	4.18 µM (active)	0.59 µM (active)	14.8 µM (active)	23.5 µM (active)
N[C@@H](Cc1cc(I)c(Oc2cc(I)c(O)c(I)c2)c(I)c1)C(=O)O	inactive	inactive	–	inactive	0.0053 µM (active)	–	inactive	inactive	–	–	inactive	–	2.96 µM (active)	inactive	inactive	inactive	–	–	–	inactive
Cc1cc2c(s1)Nc1ccccc1N=C2N1CCN(C)CC1	inactive	inactive	–	inactive	inactive	–	–	3.32 µM (active)	–	inactive	inactive	inactive	–	inactive	inactive	inactive	inactive	inactive	inactive	–
COc1c(O)cc2c(c1O)[C@@H]1O[C@H](CO)[C@@H](O)[C@H](O)[C@H]1OC2=O	inactive	inactive	4.18 µM (active)	inactive	inactive	–	–	–	inactive	–	inactive	inactive	2.35 µM (active)	inactive	inactive	inactive	–	inactive	–	inactive
Nc1ccn([C@@H]2O[C@H](CO)[C@@H](O)C2O)c(=O)n1 (stereo partly drawn)	inactive	inactive	inactive	inactive	4.18 µM (active)	–	–	1.48 µM (active)	–	–	–	–	–	–	–	inactive	inactive	–	inactive	–
CC(C)c1ccc2c(c1)c(SC(C)(C)C)c(CC(C)(C)C(=O)O)n2Cc1ccc(Cl)cc1	inactive	–	20.9 µM (active)	inactive	inactive	–	18.7 µM (active)	20.9 µM (active)	inactive	–	–	–	2.64 µM (active)	26.4 µM (active)	inactive	–	inactive	–	–	7.43 µM (active)
O=C(O)c1cc(=O)c2c(OCC(O)COc3cccc4oc(C(=O)O)cc(=O)c34)cccc2o1	inactive	–	–	–	–	–	–	inactive	–	inactive	inactive	–	–	–	–	inactive	–	–	–	–
Cc1cccc(C)c1OCC(=O)N[C@@H](Cc1ccccc1)[C@@H](O)C[C@H](Cc1ccccc1)NC(=O)[C@H](C(C)C)N1CCCNC1=O	6.62 µM (active)	–	–	6.62 µM (active)	–	–	–	–	inactive	–	16.6 µM (active)	18.7 µM (active)	16.6 µM (active)	–	–	–	–	–	–	20.9 µM (active)
Nc1ncn([C@H]2C[C@H](O)[C@@H](CO)O2)c(=O)n1	0.296 µM (active)	–	–	–	–	0.0235 µM (active)	–	4.69 µM (active)	inactive	–	–	inactive	–	–	inactive	inactive	inactive	0.132 µM (active)	inactive	0.418 µM (active)
CNC[C@H](O)c1ccc(O)c(O)c1	inactive	–	19.1 µM (active)	inactive	–	–	13.6 µM (active)	5.4 µM (active)	inactive	–	inactive	10.8 µM (active)	6.79 µM (active)	–	38.2 µM (active)	6.05 µM (active)	inactive	10.8 µM (active)	8.55 µM (active)	17.1 µM (active)
